The full list was thinned out, with hits kept by preference.
Tgondii IFNg – blocks Toxoplasma gondii growth in the presence of IFN-gamma; Toxoplasma gondii growth in IFN-gamma-treated host cells; stronger effect = lower value; activity change, negative = inhibition, % (test concentration not listed); actives 3.8% (n = 69,000); in the data active = activity change below about -70%, passing the limit was not always enough;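 note: host cells are HeLa cells infected with Toxoplasma gondii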
The depositor's hits bear a star; i = inactive.

SMILES | Tgondii IFNg
Cc1ccc(NC(=O)c2nnn(Cc3nc(-c4cccc(Cl)c4)oc3C)c2C)c(Cl)c1 | -2.8
CN(C)S(=O)(=O)N1CCC2(CC1)COC(COc1cccnc1)C2 (stereo unspecified) | -48.1
CCOC(=O)c1nc(NCCc2ccc(OCC)cc2)c2ccccc2n1 | -62.4
CCOc1ccccc1-c1nccn1CCn1cccn1 | 1.8
O=C(c1cccs1)N1CCC2(CC1)CC(N1CCCC1)CO2 (stereo unspecified) | -10.5
O=C(COc1cccc(-n2cnnc2)c1)N1CCOCC1 | -85.2*
O=C(Cn1c(=O)cc(C(=O)N2CCOCC2)c2ccccc21)Nc1cccc(F)c1 | 5.5
Cc1ccccc1-n1nc(C)c(CN(C)Cc2n[nH]c3c2CCCC3)c1C | -77.7*
Cn1nc2c(c1C(=O)N1C3CCC1CC(O)(c1ccc4c(c1)OCO4)C3)CCCC2 (stereo unspecified) | -7.6
Cc1onc(-c2ccccc2)c1C(=O)N1CCC(O)(CN(C)C)C1 (stereo unspecified) | -5.5
N#CCSC1=Nc2ccccc2C2=NC(CC(=O)NCc3cccs3)C(=O)N12 (stereo unspecified) | 6.6
COC(=O)c1ccc2c(C(=Nc3ccc(N(C)C(=O)CN4CCN(C)CC4)cc3)c3ccccc3)c(O)[nH]c2c1 | -77.7*
Cc1ccc(CN(C)Cc2ccc(-n3ccnc3)cc2)o1 | 63.6
COc1cc(C[C@H]2C(=O)OC[C@@H]2Cc2ccc(OC)c(OC)c2)ccc1O | -26.5
C=CCN(Cc1ccc(F)cc1)C(=O)c1sccc1C | 54.1
Cc1nc2c(c(NCCc3ccncc3)n1)CNC2 | 0.8
CC(C)(C)C(=O)N1CCN(c2cccc(Cl)c2)CC1 | -44.1
Cc1ccc(C)c(C(=O)Nc2ccc(-c3nc(Cn4cccn4)c(C)o3)cc2)c1 | 126.9
COc1cccc(NC(=O)c2ccc3c(c2)[nH]c(=O)n3C2CCCCC2)c1 | -82.9*
COCCCNc1c(C(=O)OC)c(=O)[nH]c2c(Cl)cccc12 | 9.9
Cc1nc2ccccc2n1S(=O)(=O)c1ccc(Cl)cc1 | -10.4
CCc1cnc(N2CCCC3(CC(Oc4cccnc4)CO3)C2)nc1 (stereo unspecified) | -0.3
CCOc1ccc(CN(C(=O)c2ccc(C3CCCO3)s2)C2CC2)cc1 (stereo unspecified) | 57.2
CC(=O)N1Cc2ccccc2OC2(CCC(N(C)C(=O)c3cn4ccc(C)cc4n3)CC2)C1 (stereo unspecified) | 5.2
CC(C)CC(=O)NCCc1csc(-c2cccc(F)c2)n1 | 26.8
SMILES | Tgondii IFNg
O=C(N/N=C/c1ccccc1O)c1ccccc1O | -83.4*
O=C(Cn1ncc2c(N3CCN(c4ccccn4)CC3)ncnc21)NCc1ccccc1Cl | -92.3*
Cc1cc(C)n(Cc2nc(-c3ccc(NC(=O)c4ccc(F)cc4Cl)cc3)oc2C)n1 | 65.6
NC(=O)CC(CC(=O)OCc1ccccn1)c1ccccc1 (stereo unspecified) | 25.9
CCc1nc(OCC(=O)Nc2cccc(Cl)c2)c2ccccc2n1 | 3.7
O=C(Cc1ccc2c(c1)OCO2)N1CCC(c2nc(-c3ccsc3)cc(=O)[nH]2)CC1 | -79.6*
CCCN1C(=O)CCc2cc(NC(=O)c3cc4ccccc4[nH]3)ccc21 | 24.6
NC(=O)c1csc(-c2cc(NC3CCCC3)nc3[nH]ccc23)n1 | -76.4*
CN1C(=O)CCc2cc(NS(=O)(=O)c3ccc(Br)s3)ccc21 | -97.1*
C=CCn1c(=O)c(C(=O)Nc2ccccc2F)c(O)c2ccccc21 | 16.9
CCCc1cc(C(=O)N2CCCC(c3cc4ccccc4cn3)C2)n(C)n1 (stereo unspecified) | -30.9
COCCC(=O)N1CCc2ncc(Cn3cccn3)n2CC1 | 395.0
CCCC(C)C(=O)Nc1ccc(OC)cc1NC(=O)C(C)C (stereo unspecified) | 3.4
CCOC(=O)C1(Cc2ccccc2)CCN(Cc2ccc(Sc3nncn3C)o2)CC1 | -6.4
Cc1cccc(NC(=O)Cn2c(=O)cc(C(=O)N3CCCC3)c3ccccc32)c1 | -55.5
CO[C@H]1CN(C)C(=O)c2cc(NC(=O)C3CCCCC3)ccc2OC[C@@H](C)N(Cc2cccnc2)C[C@H]1C | 69.4
CCN1c2cc(C)ccc2-n2cccc2C12CCN(C(=O)NC(C)C(=O)OC)CC2 (stereo unspecified) | 62.9
CCN1c2ccccc2C(=O)NC12CCN(C(=O)Cc1ccccc1C)CC2 | -21.3
CCOc1ccc(-c2nc(Cn3nnc(C(=O)Nc4ccc(Cl)c(Cl)c4)c3C)c(C)o2)cc1 | 76.8
CSc1ccc(CNC(=O)c2nnn(Cc3nc(-c4ccc(C)cc4)oc3C)c2C)cc1 | -47.8
CCOC(=O)c1c(CSC2CCCCC2)oc2ccc(O)cc12 | -103.8*
CCOc1cccc(C2c3[nH]c4ccccc4c3CCN2C(=O)c2ccccc2OC)c1 (stereo unspecified) | -105.1*
CCS(=O)(=O)c1cccc(-c2cc(C(=O)NC3CCN(C)CC3)c(C)c3[nH]c4ncc(C)cc4c23)c1 | -80.2*
Cn1c(=O)c2c(nc(Oc3ccccc3Br)n2C)n(C)c1=O | -74.9*
Cc1c(C(=O)CSc2ccc(Cl)cc2)sc2ccc(Cl)cc12 | -56.6
Cc1cnc(CNC(=O)CC23CC4CC(CC(C4)C2)C3)cn1 | 0.5
CC1CC(C)CN(C(=O)c2nc(-c3cccc(F)c3)n3c2CCCCC3)C1 (stereo unspecified) | -54.0
CCN1Cc2ccccc2CC1C(=O)N(C)Cc1ccc2c(c1)OCO2 (stereo unspecified) | 4.5
COCCOc1c(N)cccc1Cl | -11.9

Source: PubChem
